Assay results reported in PubChem BioAssay AID2284383 (EPA ToxCast).
Records with an inconclusive call do not appear. The source made the active and inactive calls. Rule for the calls: active = hit-call score of the fitted dose curve at least 0.9, where 1 is the maximum; inconclusive = response in the unintended direction; inactive = score below 0.9.

Target: human Retinoic Acid Receptor gamma (RARg) Agonism, RARG (gene 5916) (UniProt P13631)
Experiment: ERF_TW_NR_COA_hRARG: Eurofins (ERF) Nuclear Receptor (NR) Functional Coactivator Assay for human Retinoic Acid Receptor gamma (RARg) Agonism
Description: ERF_TW_NR_COA_hRARG is a biochemical, single-readout assay that uses extracted gene-proteins in a cell-free assay. Measurements were taken 16 hours after chemical dosing in a 96-well plate. […] It is designed to measure FRET using a type of binding reporter as detected by fluorescence intensity of AM580 with fluorimetry technology.Data from the assay component ERF_TW_NR_COA_hRARG was analyzed at the assay endpoint, ERF_TW_NR_COA_hRARG, in the positive analysis fitting direction relative to DMSO as the negative control and baseline of activity. Using a type of binding reporter, gain-of-signal activity can be used to understand changes in binding as they relate to gene RARG. To generalize the intended target to other relatable targets, this assay endpoint is annotated to the nuclear receptor intended target family, where the subfamily is non-steroidal.
Human recombinant retinoic acid receptor […] (RARgamma) receptors expressed in bacteria are used. Test compound and/or vehicle is incubated with the 25 nM receptors and binding buffer in modified Tris-HCl buffer pH 7.4 for 16 hours at 4C. Determination of the amount of complex formed is read spectrofluorimetrically (excitation:337 nm, emission:620/665 nm). Test compound-induced increase in fluorescence by 50 percent or more (>/= 50%) relative to the 0.3 uM AM580 response indicates possible RARgamma receptor agonist activity. […]

human Retinoic Acid Receptor gamma (RARg) Agonism, RARG (gene 5916), sequence (P13631 whole entry, looked up): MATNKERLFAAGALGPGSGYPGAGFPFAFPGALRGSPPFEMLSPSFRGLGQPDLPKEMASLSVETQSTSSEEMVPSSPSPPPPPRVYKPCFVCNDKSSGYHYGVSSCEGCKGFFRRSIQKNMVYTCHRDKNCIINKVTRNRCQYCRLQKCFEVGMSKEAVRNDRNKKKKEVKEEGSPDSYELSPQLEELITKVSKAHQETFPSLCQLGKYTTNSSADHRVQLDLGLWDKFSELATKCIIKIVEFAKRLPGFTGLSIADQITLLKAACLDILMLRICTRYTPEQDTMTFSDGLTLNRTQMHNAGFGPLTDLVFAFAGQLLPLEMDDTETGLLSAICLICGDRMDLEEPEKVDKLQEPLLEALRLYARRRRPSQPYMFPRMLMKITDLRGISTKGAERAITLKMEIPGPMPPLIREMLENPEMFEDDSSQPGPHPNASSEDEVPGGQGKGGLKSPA

C[C@H]1C[C@@H]2[C@H]([C@@H](O)C[C@@]3(C)[C@H]2CC[C@]3(O)C(=O)CO)[C@@]2(C)C=CC(=O)C=C12
outcome: inactive
